Growth data for 13 compounds are collected here from PubChem BioAssay (NCI).

Test systems include SR leukemia; RPMI-8226 leukemia; OVCAR-8 ovarian; OVCAR-5 ovarian; OVCAR-4 ovarian; SK-OV-3 ovarian; IGROV1 ovarian; HS 578T breast; NCI/ADR-RES ovarian; T-47D breast; BT-549 breast; SW-620 colon; MCF7 breast; HCT-116 colon; HCC-2998 colon; KM12 colon; MDA-MB-435 melanoma.
Assay in all cases: NCI-60 one-dose screen, 48 h (100 = growth as untreated, 0 = no growth, -100 = all killed)
Details in all cases: 10 µM unless noted

The structures appear in SMILES notation. Compounds without any hit were thinned out: in the full panel of roughly 83,000, 20% have a hit.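 Note: values are percent growth. 100 is the growth of untreated cells, values between 100 and 0 indicate rising inhibition; between -100 and 0 indicates cell death.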 A number with no mark means an inactive call. Calls of active or inactive are those of the source. The calls were made as follows: active = growth percent below 10; inactive = the rest.

`Nc1ccc(Nc2ncnc3sc4c(c23)CCN(Cc2ccccc2)C4)cc1`: the growth in the assay on SR leukemia was 82.9%; in the assay with RPMI-8226 leukemia it was 94.3%; in the assay on OVCAR-8 ovarian it was 99.3%; with OVCAR-5 ovarian, 107%; in the assay on OVCAR-4 ovarian, 96.8%; in the assay with SK-OV-3 ovarian, 113%. Moreover, the growth in the assay with IGROV1 ovarian was 101%; in the assay with HS 578T breast, 98.2%; in the assay on NCI/ADR-RES ovarian, 101%; in the assay with T-47D breast, 102%; in the assay with BT-549 breast, 101%; with SW-620 colon, 99.7%. For the same compound, the growth with MCF7 breast was 84.5%; in the assay with HCT-116 colon, 96.9%; in the assay with HCC-2998 colon it was 105%; in the assay on KM12 colon, 104%.
As for `COc1ccccc1N1CCN(C2=C(Cl)C(=O)c3ncccc3C2=O)CC1`, the growth in the assay on SR leukemia was 12.4%; in the assay on RPMI-8226 leukemia, 79.4%; in the assay on OVCAR-8 ovarian, 90.5%; in the assay on OVCAR-5 ovarian, 114%; in the assay with OVCAR-4 ovarian, 85.7%; in the assay on SK-OV-3 ovarian, 90.5%. Besides, the growth with IGROV1 ovarian was 86.3%; in the assay on HS 578T breast, 87.2%; in the assay on NCI/ADR-RES ovarian, 81.7%; in the assay with BT-549 breast, 119%; with SW-620 colon, 43.8%; in the assay on MCF7 breast, 36.9%. Moreover, the growth is 27.1% with HCT-116 colon, 108% in the assay with HCC-2998 colon and 90.7% with KM12 colon.
With `CC[C@]12C=CCN3CC[C@]4(C(=C(C(=O)OC)C1)Nc1cc5c(cc14)[C@@H]1[C@H](O5)[C@@H](O)[C@@]4(CC)CC(C(=O)OC)=C5Nc6cc(O)ccc6[C@@]56CCN1C46)C32` (some centres not stated), the growth with SR leukemia was 5.68% (active); in the assay on RPMI-8226 leukemia, -10.2% (active); with OVCAR-8 ovarian, 19.4%; in the assay on OVCAR-5 ovarian, 20.7%; with OVCAR-4 ovarian, 15.4%; in the assay on SK-OV-3 ovarian it was 24.1%. The growth in the assay on IGROV1 ovarian was -2.81% (active); in the assay on HS 578T breast it was -7% (active); in the assay with NCI/ADR-RES ovarian it was 2.99% (active); with T-47D breast it was 6.91% (active); with BT-549 breast, 18.8%; in the assay with SW-620 colon it was 2.78% (active). Further, the growth with MCF7 breast was 3.26% (active); with HCT-116 colon, -70.5% (active); in the assay on HCC-2998 colon it was -64.8% (active); with KM12 colon, -30.2% (active).
Regarding `NC(=O)c1ncn2c(=O)n(CCF)nnc12`, the growth is 35.3% in the assay on SR leukemia; 44% with RPMI-8226 leukemia; 38.3% in the assay with OVCAR-8 ovarian; 85.1% with OVCAR-5 ovarian; 58% in the assay with OVCAR-4 ovarian; 17.3% in the assay with SK-OV-3 ovarian. Moreover, the growth in the assay on IGROV1 ovarian is 70.3%; in the assay with HS 578T breast, 103%; in the assay on NCI/ADR-RES ovarian it was 50.6%; in the assay with BT-549 breast, 110%; with SW-620 colon, 40.4%; in the assay on MCF7 breast it was 57.8%. Besides, the growth is 47.4% with HCT-116 colon, 56.4% with HCC-2998 colon and 83.5% in the assay on KM12 colon.
Take `CC(=O)/C(N=Nc1ccc2oc(=O)ccc2c1)=C(\C)O`: the growth was 9.76% (active) with SR leukemia; 12.3% in the assay on RPMI-8226 leukemia; 25.1% with OVCAR-8 ovarian; 50.8% with OVCAR-5 ovarian; 50% in the assay with OVCAR-4 ovarian; 37.1% in the assay on SK-OV-3 ovarian. The growth in the assay with IGROV1 ovarian was 32.4%; with HS 578T breast, 63.1%; with NCI/ADR-RES ovarian, 13.3%; in the assay with BT-549 breast it was 33.2%; in the assay on MDA-MB-435 melanoma it was 33.2%; with SW-620 colon it was 17.6%. Moreover, the growth in the assay with MCF7 breast was 25.8%; in the assay with HCT-116 colon, 12.1%; with HCC-2998 colon it was 35.7%; in the assay with KM12 colon, 19%.
In the case of `CC1=Cc2ccccc2OC12C=Cc1ccccc1O2` (configuration not stated), the growth is 103% in the assay with SR leukemia; 104% in the assay on RPMI-8226 leukemia; 103% with OVCAR-8 ovarian; 102% with OVCAR-5 ovarian; 105% in the assay with OVCAR-4 ovarian; 102% with SK-OV-3 ovarian. The growth in the assay on IGROV1 ovarian was 69.1%; in the assay on HS 578T breast, 106%; with NCI/ADR-RES ovarian, 98.6%; with T-47D breast it was 81.8%; with BT-549 breast, 106%; in the assay with SW-620 colon, 101%. Besides, the growth is 82.6% with MCF7 breast, 99.3% in the assay on HCT-116 colon, 99.9% with HCC-2998 colon and 97.6% in the assay with KM12 colon.
For `Brc1ccc2[nH]cc(-c3nn4cc(-c5nccs5)nc4s3)c2c1`, the growth with SR leukemia is 45.2%; in the assay on RPMI-8226 leukemia it was 4.55% (active); with OVCAR-8 ovarian it was 10.5%; with OVCAR-5 ovarian it was 67.5%; in the assay with OVCAR-4 ovarian it was -4% (active); with SK-OV-3 ovarian it was 61.5%. In addition, the growth in the assay with IGROV1 ovarian was 32%; in the assay with HS 578T breast, -0.729% (active); in the assay on T-47D breast it was 29.7%; in the assay with BT-549 breast, 62.6%; with MDA-MB-435 melanoma it was 12.9%; with SW-620 colon, 25.2%. In addition, the growth with MCF7 breast is 33.9%; in the assay with HCT-116 colon, -81.7% (active); in the assay with HCC-2998 colon it was 36.7%; in the assay on KM12 colon, 21%.
Take `CCOC(=O)Nc1ccc2c(ccn2C(=O)c2cccc(F)c2)c1`: the growth with SR leukemia was 16.8%; in the assay with RPMI-8226 leukemia it was 24.6%; with OVCAR-8 ovarian, 43.9%; in the assay on OVCAR-5 ovarian, 60.5%; in the assay on OVCAR-4 ovarian, 68.8%; with SK-OV-3 ovarian, 55.3%. In addition, the growth in the assay with IGROV1 ovarian is 45.4%; in the assay on HS 578T breast it was 39.1%; with NCI/ADR-RES ovarian, 19.8%; with T-47D breast it was 45.2%; in the assay on BT-549 breast it was 26.1%; with MDA-MB-435 melanoma, -45.4% (active). Moreover, the growth in the assay with SW-620 colon is 26.3%; with MCF7 breast, 26%; in the assay with HCT-116 colon, 25.6%; in the assay on HCC-2998 colon, 43.8%; with KM12 colon, 24.6%.
`C/C(=N\NC(N)=S)c1nnn(-c2ccc([N+](=O)[O-])cc2)c1C`: the growth in the assay with SR leukemia is 110%; in the assay with RPMI-8226 leukemia, 103%; with OVCAR-8 ovarian, 98.6%; in the assay on OVCAR-5 ovarian, 98.7%; in the assay with OVCAR-4 ovarian, 108%; in the assay on SK-OV-3 ovarian, 104%. Moreover, the growth with IGROV1 ovarian is 100%; with HS 578T breast, 96.3%; in the assay on T-47D breast, 92%; in the assay with BT-549 breast it was 95.5%; in the assay with MDA-MB-435 melanoma, 102%; with SW-620 colon it was 94.9%. Besides, the growth with MCF7 breast was 91.9%; with HCT-116 colon, 98.6%; in the assay with HCC-2998 colon, 100%; in the assay with KM12 colon, 96.8%.
`CC(C)(C)OC(=O)Nc1ccc(-c2cccc(Oc3ccc4nnc(Cl)n4n3)c2)cc1`: the growth with SR leukemia is 36%; in the assay with RPMI-8226 leukemia it was 43.2%; in the assay with OVCAR-8 ovarian, 71.3%; in the assay with OVCAR-5 ovarian, 100%; in the assay with OVCAR-4 ovarian it was 63.7%; in the assay with SK-OV-3 ovarian, 95.5%. The growth in the assay with IGROV1 ovarian was 98.8%; in the assay with HS 578T breast, 94.5%; in the assay with NCI/ADR-RES ovarian it was 70.8%; with T-47D breast, 59.3%; in the assay on BT-549 breast it was 58.8%; in the assay on SW-620 colon, 97.3%. Moreover, the growth in the assay with MCF7 breast was 74.8%; in the assay with HCT-116 colon, 43.9%; with HCC-2998 colon, 109%; in the assay on KM12 colon it was 88.2%.
Consider `CCc1cc(OC(=O)N2CCN(CCC(C)(COC(C)(C)C)COC(C)(C)C)CC2)ccc1Nc1cc(-c2ccc(-n3cccn3)cc2)[nH]n1`, for which the growth in the assay with SR leukemia is 37.9%; in the assay on RPMI-8226 leukemia, 60.5%; with OVCAR-8 ovarian, 84.3%; in the assay with OVCAR-5 ovarian, 89.1%; in the assay on OVCAR-4 ovarian it was 60.8%; in the assay with SK-OV-3 ovarian, 105%. Moreover, the growth was 67% with IGROV1 ovarian; 68.2% in the assay on HS 578T breast; 74.5% with NCI/ADR-RES ovarian; 61% in the assay on T-47D breast; 108% with BT-549 breast; 94.8% in the assay on SW-620 colon. Also, the growth in the assay with MCF7 breast was 50.1%; in the assay on HCT-116 colon, 66.3%; in the assay with HCC-2998 colon, 91.5%; in the assay with KM12 colon, 85.6%.
Take `Oc1ccc(-c2nc3ccc(/C(=N\N=C\c4ccc(Cl)cc4)c4ccccc4)cc3[nH]2)cc1`: the growth with SR leukemia was 62.1%; in the assay with RPMI-8226 leukemia, 33.9%; in the assay on OVCAR-8 ovarian it was 82.9%; with OVCAR-5 ovarian, 97.1%; in the assay with OVCAR-4 ovarian, 58.1%; in the assay on SK-OV-3 ovarian it was 106%. Further, the growth was 89.9% with IGROV1 ovarian; 98.3% in the assay with HS 578T breast; 79.9% in the assay on T-47D breast; 94.3% in the assay on BT-549 breast; 84.4% with MDA-MB-435 melanoma; 88.5% with SW-620 colon. Besides, the growth in the assay with MCF7 breast is 53.1%; in the assay on HCT-116 colon it was 82.6%; with HCC-2998 colon it was 91.9%; in the assay with KM12 colon, 74%.
Turning to `COc1ccc2c(c1)c(-c1nn3cc(-c4ccncc4)nc3s1)cn2C`, the growth with SR leukemia is -3.79% (active); in the assay with RPMI-8226 leukemia it was 61.4%; in the assay on OVCAR-8 ovarian, 71.7%; in the assay with OVCAR-5 ovarian, 102%; in the assay with SK-OV-3 ovarian it was 93.6%; in the assay with IGROV1 ovarian, 70.3%. The growth is 86.9% in the assay on HS 578T breast; 69.8% in the assay with NCI/ADR-RES ovarian; 42.4% in the assay with T-47D breast; 71.5% with BT-549 breast; 96.3% with MDA-MB-435 melanoma; 69.5% in the assay with SW-620 colon. Further, the growth in the assay on MCF7 breast was 19.3%; with HCT-116 colon, 55.1%; in the assay with HCC-2998 colon, 87.2%; in the assay with KM12 colon it was 83.3%.
